# C diff HTS = blocks growth of Clostridium difficile. hit rate 0.25% among 86,000. growth activity, negative = inhibition, % at 16 µg/mL (by protocol). Clostridium difficile clinical isolate growth, OD600, 24 h; stronger effect = lower value;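 active means mean growth activity at or below -80% and every replicate also at or below -80%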;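 further: 0% = DMSO wells and -100% = levofloxacin 16 µg/mL wells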
# Pf Dd2 inh = P. falciparum Dd2 growth inhibition; SYBR Green, 72 h; stronger effect = lower value; hit rate 2.3% among 94,000; activity change, % at 10 µM; in the data active means activity change below about -80%
# T cruzi growth-1 = T. cruzi proliferation inhibition; T. cruzi beta-gal in NIH3T3, GalScreen luminescence, 90 h; inhibition, % at 8.34 µM; hit rate 5.9% among 77,000; AID 624255;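 active means mean inhibition above about 93%, with at least 55% of replicates each passing it, limit read from the data, passing the limit was not always enough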
# T cruzi growth-2 = blocks T. cruzi growth in NIH3T3 host cells; shares compounds with T cruzi growth-1; T. cruzi beta-gal in NIH3T3, GalScreen luminescence, 90 h; inhibition, % at 8.35 µM; hit rate 72% among 5,600; AID 651739;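 active means mean replicate inhibition above about 95% and at least 55% of replicates individually reaching it, limit read from the data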
# T cruzi growth-3 = Trypanosoma cruzi proliferation inhibition; shares compounds with T cruzi growth-1; T. cruzi beta-gal in NIH3T3, GalScreen luminescence, 90 h; inhibition, % at 2.09 µM; hit rate 21% among 5,600; AID 651740;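 active means mean inhibition above about 95%, with at least 55% of replicates also reaching it, limit read from the data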;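 further: plate controls were neutral control median for no effect and positive control median for full effect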
# NIH3T3 tox = kills mouse NIH/3T3 fibroblasts; shares compounds with T cruzi growth-1; NIH/3T3 viability, CellTiter-Glo ATP luminescence, 90 h; cytotoxicity (signal decrease), % at 8.35 µM; hit rate 14% among 5,600;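 active means mean signal decrease across replicates above about 35% based on untreated-well scatter, with enough replicates individually passing, limit read from the data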;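 further: 0% = median of neutral control wells and 100% = median of positive control wells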
# 3T3 cytotox 2 = kills mouse NIH/3T3 fibroblasts; shares compounds with T cruzi growth-1; NIH/3T3 viability, CellTiter-Glo ATP luminescence, 90 h; inhibition, % at 24.9 µM; hit rate 56% among 5,600;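 active means mean loss of cell viability signal at or above a set limit, and enough replicates individually reaching it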;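 further: 0% = median of neutral control wells and 100% = median of positive control wells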
# An asterisk follows results filed as active; ? = inconclusive; nt = no result given; ! = not active in a repeat. Compounds with a hit are over-represented: about 6.8% of the library has one in this group of screens.
SMILES,C diff HTS,Pf Dd2 inh,T cruzi growth-1,T cruzi growth-2,T cruzi growth-3,NIH3T3 tox,3T3 cytotox 2
COc1ccccc1-c1ccc([C@H]2[C@@H](C#N)N(C(=O)C3CCC3)[C@H]2CO)cc1,7,-32,52,nt,nt,nt,nt
CC(C)NC(=O)N(C)C[C@@H]1OCCCC[C@@H](C)Oc2ccc(N(C)C)cc2C(=O)N([C@H](C)CO)C[C@H]1C,-1,-1,30,nt,nt,nt,nt
O=S(=O)(c1cccs1)N1CCCCN2[C@H](CO)[C@H](c3ccc(C4=CCCCC4)cc3)[C@H]2C1,49,-50,105*,107*,56,30,104*
C[C@H]1CN([C@@H](C)CO)C(=O)Cc2cc(NC(=O)CCC(F)(F)F)ccc2O[C@H]1CN(C)CC1CCCCC1,-1,10,48,nt,nt,nt,nt
CC(C)NC(=O)Nc1ccc2c(c1)CC(=O)N([C@H](C)CO)C[C@H](C)[C@H](CN(C)S(=O)(=O)c1ccc(Cl)cc1)O2,-3,-14,102*,-52,-24,-30,9
CCc1csc(N2[C@H](CO)[C@H](c3ccc(-c4cccc(F)c4)cc3)[C@@H]2C#N)n1,10,23,73,nt,nt,nt,nt
CN1C(=O)c2cc(NC(=O)c3cccc(F)c3)ccc2OC[C@H]2O[C@@H](CC(=O)NCC3CCCCC3)CC[C@H]21,0,nt,88,nt,nt,nt,nt
COc1ccccc1NC(=O)N1CCCCN2[C@@H](CO)[C@H](c3ccc(C#CC4CC4)cc3)[C@@H]2C1,29,-79,nt,nt,nt,nt,nt
COc1ccc(NC(=O)Nc2ccc3c(c2)CC(=O)N([C@H](C)CO)C[C@@H](C)[C@H](CN(C)S(=O)(=O)c2c(C)noc2C)O3)cc1,1,6,-8,nt,nt,nt,nt
Cc1ccc(-c2cnc3c(c2)C(=O)N([C@H](C)CO)C[C@@H](C)[C@@H](CN(C)C(=O)c2cccnc2)O3)cc1,-3,-19,7,nt,nt,nt,nt
C[C@@H]1CN([C@H](C)CO)C(=O)c2cc(NS(=O)(=O)c3ccc(Cl)cc3)ccc2O[C@@H](C)CCCCO[C@H]1CN(C)C(=O)Nc1ccc2c(c1)OCO2,-3,-28,nt,nt,nt,nt,nt
Cc1ccc(-c2ccc3c(c2)O[C@H](CN(C)C(=O)Nc2ccc(F)cc2)[C@H](C)CN([C@H](C)CO)S3(=O)=O)cc1,-5,-52,122*,110*,80,5,66*
CN(C)C(=O)c1cccc(-c2ccc([C@@H]3[C@H](CO)N4CCCCN(C(=O)C5CCC5)C[C@@H]34)cc2)c1,-8,21,104*,81,42,-8,23
CC(C)NC(=O)Nc1ccc2c(c1)C(=O)N([C@@H](C)CO)C[C@@H](C)[C@H](CN(C)Cc1ccccc1)OCCCC[C@H](C)O2,2,-36,102*!,64,-3,-18,12
CCC(=O)N[C@H]1CC[C@H](CC(=O)NCC2CCCCC2)O[C@@H]1CO,nt,17,-17,nt,nt,nt,nt
C[C@H](CO)N1C[C@H](C)[C@H](CN(C)Cc2ccc(F)cc2)Oc2ncc(C#Cc3ccccc3)cc2C1=O,nt,-5,?,103*,88,12,101*
C[C@@H]1CN([C@@H](C)CO)C(=O)c2cc(NC(=O)Nc3ccc(C(F)(F)F)cc3)ccc2O[C@@H](C)CCCCO[C@H]1CN(C)Cc1ccc2c(c1)OCO2,-92*,-70,?,100*,112*,21,105*
C/C=C/c1ccc2c(c1)O[C@H](CN(C)Cc1ccc(C(=O)O)cc1)[C@@H](C)CN([C@@H](C)CO)S2(=O)=O,3,-17,nt,nt,nt,nt,nt
C[C@H](NC(=O)C[C@@H]1C=C[C@H](NC(=O)c2cccnc2)[C@H](CO)O1)c1ccccc1,1,19,-82,nt,nt,nt,nt
COc1ccccc1C#Cc1ccc2c(c1)O[C@H](CN(C)Cc1cncnc1)[C@H](C)CN([C@@H](C)CO)S2(=O)=O,-3,-43,94,nt,nt,nt,nt
CC(C)NC(=O)N(C)C[C@H]1Oc2c(NS(=O)(=O)c3ccc(Cl)cc3)cccc2C(=O)N([C@H](C)CO)C[C@@H]1C,7,9,5,nt,nt,nt,nt
C[C@H]1CCCCO[C@H](CN(C)C(=O)NC2CCCCC2)[C@@H](C)CN([C@@H](C)CO)C(=O)c2cc(NS(=O)(=O)c3ccccc3)ccc2O1,-1,-67,103*,67,16,-32,-6
C[C@@H](O)C#Cc1ccc([C@H]2[C@H](CO)N3CCCCN(S(=O)(=O)c4ccccc4)C[C@@H]23)cc1,-6,-19,105*,71,-3,2,5

# Compound activity: PubChem BioAssay, Broad Institute
